In PubChem BioAssay (Tox21):
Where “and” joins values, the source holds several entries; their conditions need not be identical. Equal values may be shown once. Calls of active or inactive are those of the source. Entries that show only a call come without a potency. Calls come from the whole dose curve.
Potency is the fitted concentration of half-maximal effect.

The molecules below were run against Acetylcholinesterase (Homo sapiens) (UniProt P22303) (assay: Acetylcholinesterase (AChE) small molecule antagonists: enzyme-based qHTS assay (AID 1347397; note: nearly all actives have a fitted effect of over 55% in size)). Conditions: Potency: AChE enzyme activity inhibition; series mostly up to 115 µM; activity change, negative = inhibition: at the top concentration.
Chain of Acetylcholinesterase (Homo sapiens) (P22303 whole entry, looked up): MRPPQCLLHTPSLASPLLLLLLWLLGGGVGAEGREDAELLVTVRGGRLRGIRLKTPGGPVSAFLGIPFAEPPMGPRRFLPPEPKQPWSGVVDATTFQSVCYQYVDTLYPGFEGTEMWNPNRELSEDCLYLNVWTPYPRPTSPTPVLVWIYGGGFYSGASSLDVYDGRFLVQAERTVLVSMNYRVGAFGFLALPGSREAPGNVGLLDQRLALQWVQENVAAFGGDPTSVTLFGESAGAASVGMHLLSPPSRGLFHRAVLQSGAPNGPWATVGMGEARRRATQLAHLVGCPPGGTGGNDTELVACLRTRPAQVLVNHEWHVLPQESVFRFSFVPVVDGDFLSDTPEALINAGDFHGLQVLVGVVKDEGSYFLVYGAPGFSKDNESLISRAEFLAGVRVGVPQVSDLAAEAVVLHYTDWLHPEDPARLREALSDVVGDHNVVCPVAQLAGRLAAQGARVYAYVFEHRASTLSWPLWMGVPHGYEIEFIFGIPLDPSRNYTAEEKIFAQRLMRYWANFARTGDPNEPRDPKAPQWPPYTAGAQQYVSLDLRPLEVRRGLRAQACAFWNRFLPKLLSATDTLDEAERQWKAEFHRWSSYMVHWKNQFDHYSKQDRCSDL
Description: National Center for Advancing Translational Sciences [NCATS]
Division of Preclinical Innovation [DPI]
U.S. Environmental Protection Agency [EPA]
National Institutes of Environmental Health Sciences [NIEHS]
National Toxicology Program [NTP]
U.S. Food and Drug Administration [FDA]
Acetylcholinesterase (AChE) is the primary cholinesterase in the body that hydrolyzes a key neurotransmitter, acetylcholine. Inhibition of AChE activity can lead to neurotoxicity. The known inhibitors include organophosphorous pesticides (OP), chemical warfare agents, drugs, and various phytochemicals.
An enzyme-based assay with the recombinant human AChE and Amplite Colormetric acetylcholinesterase assay kit (AAT Bioquest, Sunnyvale, CA) was used to evaluate the chemicals in the Tox21 10K library that inhibit AChE activity. The assay uses 5, 5-dithiobis-(2-nitrobenzoic acid) (DTNB) to quantify the thiocholine produced from the hydrolysis of acetylthiocholine by AChE.
Tox21 Assay Protocol Summary:
For the enzyme-based AChE assay, recombinant human AChE (50 mU/mL) in 4 uL/well was dispensed into black, clear-bottom 1536-well plates using a Multidrop Combi dispenser (Thermo Scientific, MA). Then, 23 nL of compound or DMSO (vehicle control) was transferred into the assay plates by a Pintool Station (Wako Automation, CA). The plates were incubated for 30 min at room temperature, followed by the addition of 4 uL of colorimetric detection cocktail solution (DTNB, acetylthiocholine) into each well using a Flying Reagent Dispenser (Beckman Coulter, CA) and then 10 min incubation at room temperature.
In the case of CC(C)NC(C)C, the Potency is reported as “inactive”. With C=CC(=O)OCCO the Potency was “inactive”. O=C(CCl)c1ccccc1 was tested, and the Potency was “inactive”. O=[N+]([O-])c1c(Cl)c(Cl)c(Cl)c(Cl)c1Cl was tested, and the Potency was “inactive”. With CCOC(=O)C(C)OC(=O)c1cc(Oc2ccc(C(F)(F)F)cc2Cl)ccc1[N+](=O)[O-] (stereo not given) the Potency was “inactive”. With Nc1c(Cl)cc([N+](=O)[O-])cc1Cl the Potency was “inactive”. In the case of Oc1c(Cl)c(Cl)c(Cl)c(Cl)c1Cl, the Potency is reported as “inactive”. For O=c1oc2ccccc2c(O)c1C(CC(O)c1ccc(-c2ccc(Br)cc2)cc1)c1ccccc1 (stereo not given), the “activity change, negative = inhibition” value was -6.37% [at 53 µM] (inactive). In the case of O=C1C=CC(=O)C=C1, the Potency is reported as “inactive”. In the case of Cc1ccc2c(c1N)C(=O)c1ccccc1C2=O, the Potency is reported as “inactive”. With CCN(N=O)C(N)=O the Potency was “inactive”. With C=CCc1ccc2c(c1)OCO2 the Potency was “inactive”. c1ccc(P(c2ccccc2)c2ccccc2)cc1 was tested, and the Potency was “inactive”. With Oc1cc(Cl)ccc1Oc1ccc(Cl)cc1Cl the “activity change, negative = inhibition” value was -9.8% [at 53 µM] (inactive). For CCCCCCCCOC(=O)c1ccccc1C(=O)OCCCCCCCC, the Potency was “inactive”. For Cc1cc(Cl)ccc1OCCCC(=O)O, the Potency was “inactive”. With CN(C)C(=O)Nc1ccc(Cl)cc1 the Potency was “inactive”. For COc1ccc(C=O)cc1, the Potency was “inactive”. In the case of CCN(CC)C(=O)SCc1ccc(Cl)cc1, the Potency is reported as “inactive”. For CCN(CC)C(=O)/C(Cl)=C(\C)OP(=O)(OC)OC, the Potency was “inactive”. Cc1ccc(N)c(N)c1 was tested, and the Potency was “inactive”. C=CCN(CC=C)C(=O)C(Cl)Cl was tested, and the Potency was “inactive”. C#CCOS(=O)OC1CCCCC1Oc1ccc(C(C)(C)C)cc1 (stereo not given) was tested, and the Potency was “inactive”. For C=C(C)C(=O)OCC1CO1 (stereo not given), the Potency was “inactive”. C#C[C@]1(O)CC[C@H]2[C@@H]3CCC4=CC(=O)CC[C@]4(C)[C@H]3CC[C@@]21C was tested, and the Potency was “inactive”. CCC(C)c1ccc(O)cc1 (stereo not given) was tested, and the Potency was “inactive”. For Oc1cc(Cl)ccc1Cl, the Potency was “inactive”. In the case of CN(C)c1ccc(C(=O)c2ccc(N(C)C)cc2)cc1, the Potency is reported as “inactive”. CC(C)=CC1C(C(=O)OCc2coc(Cc3ccccc3)c2)C1(C)C (stereo not given) was tested, and the Potency was “inactive”. CCOc1cc(Oc2ccc(C(F)(F)F)cc2Cl)ccc1[N+](=O)[O-] was tested, and the Potency was “inactive”. With CCCCCCOC(=O)c1ccccc1C(=O)OCCCCCC the “activity change, negative = inhibition” value was -1.58% (inactive). CNC(=O)Oc1cccc2c1OC(C)(C)O2 was tested, and the Potency was 1.65 µM (active) and 356 nM (active). O=Cc1ccco1 was tested, and the Potency was “inactive”. CC1(C)C(C=C(Cl)Cl)C1C(=O)OC(C#N)c1cccc(Oc2ccccc2)c1 (stereo not given) was tested, and the Potency was “inactive”. Oc1cc(Cl)c(Cl)cc1Cl was tested, and the Potency was “inactive”. With Clc1nc(Cl)nc(Cl)n1 the Potency was “inactive”. For C=CCc1ccc(OC)cc1, the Potency was “inactive”. CCC(=O)O[C@H]1CC[C@H]2[C@@H]3CCC4=CC(=O)CC[C@]4(C)[C@H]3CC[C@]12C was tested, and the Potency was “inactive”. In the case of Cc1ccccc1[N+](=O)[O-], the Potency is reported as “inactive”. With N#CC(Br)Br the Potency was “inactive”.
